# Assay results as given in ChEMBL document CHEMBL3988442, “University of Dundee, Small-Polar-MMV Screening Library” (2021).
# Hit rate of the full screen: of about 48,000 compounds, about 13,000 (27%) showed an effect of 50% or more. The list shows a part of the results.
# System: Wolbachia pipientis
# Test: Anti-Wolbachia Cell-Based Screen
# Format: functional
# Design: scale not given: in the data most compounds retested in dose-response had high values
# Settings: 5 µM
row,SMILES,Percent Effect
1,O=c1cc(N2CCNCC2)cnn1CCc1ccc(F)cc1,-7.094%
2,CNC(=O)CN(C)c1cncc(OCC(C)C)n1,-2.547%
3,CCN1C[C@H]2C3(CCN(C(C)=O)CC3)CC[C@@]2(C(=O)N(C)C)C1.O=C(O)C(F)(F)F,6.202%
4,O=C(O)C(F)(F)F.O=C([C@@H]1C[C@@H]2CCN(C3CCOCC3)C[C@H]2O1)N1CCOCC1,89.37%
5,CN1CCOC2(CCCN(C(=O)C3CCCCC3)C2)C1.O=C(O)C(F)(F)F (configuration not stated),-15.05%
6,CN(C)[C@@H]1CO[C@H](CNC(=O)CC(C)(C)C)[C@H]1O,-5.201%
7,CN1CC(Nc2ccc(Br)cc2C#N)CCC1=O (configuration not stated),-7.586%
8,O=C(CCCc1nnc(-c2ccccc2)o1)N1CCN(CCO)CC1,-6.561%
9,COc1cc(NC2CCCNC2)cc(OC)c1 (configuration not stated),-9.333%
10,CCc1cnc(N)nc1N1CCN(C(C)=O)CC1,-3.404%
11,O=C(NC1CCC1)[C@@H]1CCO[C@@H]2CCN(C3CCCC3)C[C@@H]21.O=C(O)C(F)(F)F,-2.811%
12,CCN1C(=O)[C@]2(CC[C@@H]3CN(S(=O)(=O)CC(C)C)C[C@@H]32)N=C1C,-19.96%
13,CC(NC(=O)c1cccc(CCC(C)(C)O)c1)c1nnc(N)s1 (configuration not stated),-8.452%
14,Cc1ccc(C(=O)N2CCCCC2CNC(N)=O)cc1F (configuration not stated),100.6%
15,O=C(C1CC=CC1)N1CC[C@@H]2O[C@@H](COCC3CCOCC3)CC[C@@H]21,-9.606%
16,Cc1n[nH]c(C2CN(C(=O)c3ccc(Cl)o3)CCO2)n1 (configuration not stated),-21.06%
17,CN(Cc1ccccc1)CC1(O)CCCN(CC(C)(C)C)C1=O (configuration not stated),2.381%
18,Cc1csc(NC(=O)c2cccnc2N2CCOCC2)n1,-18.32%
19,CC(C)NC(=O)N1CCC2(CC1)CN(C(=O)NC(C)C)CCO2,117%
20,CN(Cc1cccnc1)C1CC2(CCN(C(=O)c3cscn3)CC2)C1,-13.69%
21,O=C(CCc1nccs1)N1CCN(c2ccc(Cl)cn2)CC1,142.1%
22,O=C(O)C(F)(F)F.O=C([C@H]1C[C@@H]2CCN(C3CCOCC3)C[C@H]2O1)N1CCCC1,103.9%
23,CC(C)C1CCN(C(=O)NCC(=O)N(C)CC(F)(F)F)CC1,101.1%
24,CCNC(=O)Cn1ncc(N(C)CCc2ccccc2)cc1=O,6.09%
25,OCC(O)CSCc1ccc(Cl)cc1Cl (configuration not stated),-1.817%
26,CCOC(=O)CN1CC(c2nc(-c3ccsc3)no2)C1.O=C(O)C(=O)O,-3.591%
27,CS(=O)(=O)N1C[C@@H]2COC[C@@H](CC(=O)N3CCCCO3)[C@@H]2C1,-9.378%
